The list is not random: actives were taken first. Their share in the collection is about 8.2%.
KB-3-1 cytotox: KB-3-1 parental cell cytotoxicity. KB-3-1 viability, CellTiter-Glo ATP luminescence, 72 h. Potency, µM (titrated, usually from 46.1 µM), actives largely listed as cytotoxic. 1.4% of 400,000 active; also: % is scaled to controls: 0 for no effect and ±100 for the full control effect; nearly all actives have a fitted effect of over 60% in size
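Parental KB-3-1 adenocarcinoma cells in phenol-red-free DMEM with 10% FBS were pin-treated with compounds at several concentrations, incubated 72 h at 37 °C, and viability read by CellTiter-Glo luminescence; concentration-effect curves were fitted after normalization.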
SW480 rerep: inducers of DNA re-replication in SW480 colon cancer cells; SW480 DNA re-replication, Hoechst DNA content imaging, 48 h; 1.8% of 340,000 active; AID 624297; Potency, µM (top dose mostly 46.1 µM), without a hit: top-dose re-replication activation, usual class: activators; also: % of control where 0% means no effect; nearly all actives have a fitted effect of over 55% in size
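Per well, 250 cells were exposed to pinned compound for 48 hr. Nuclear DNA was visualised with Hoechst (40 min, 37 C) and total object intensity recorded by fluorescence scanning.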
ELG1 DNA repair: ELG1-dependent DNA repair inhibition | Potency, µM (top dose mostly 46.1 µM), without a hit: at the top dose activity change, negative = inhibition, hits mostly inhibitors | HEK293T ELG1-luciferase reporter, luminescence, 16 h; DNA damage induced by 5-fluorouridine | 2.3% of 330,000 active | AID 504467; also: % is scaled to controls: 0 for no effect and ±100 for the full control effect; nearly all actives have a fitted effect of over 55% in size
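DMSO vehicle served as the neutral condition. Each well held 2,000 cells given 5-fluorouridine plus compound; after 16 hr at 37 °C/5% CO2, ONE-Glo was added and luciferase measured 30 min later.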
MCF10A rereplic: induces DNA re-replication in MCF 10a normal breast cells; MCF 10A DNA re-replication, Hoechst nuclear intensity, 48 h; AID 624296; Potency, µM (highest dose often 46.1 µM), inactives show at the highest dose activity, positive = re-replication, actives largely listed as activators; 2.9% of 350,000 active; also: % of control where 0% means no effect; nearly all actives have a fitted effect of over 50% in size
KB-V1 MDR tox: KB-V1 MDR subline cytotoxicity. KB-V1 MDR cells viability, CellTiter-Glo, 72 h. Potency, µM (top dose mostly 46.1 µM), most hits filed as cytotoxic. 3.4% of 400,000 active; also: % is scaled to controls: 0 for no effect and ±100 for the full control effect; nearly all actives have a fitted effect of over 60% in size
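qHTS viability screen in drug-selected KB-V1 MDR cells: 72 h compound treatment at 37 degrees C, ATP luminescence end point.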
* = called active by the depositor; i = inactive; ? = inconclusive; · = no result given; [ ] = dose if it differs, or a comment. Calls follow the shape of the dose curve; as a rule, active = well fitted curve in the direction sought with a large enough effect; inconclusive = small, poorly fitted or top-dose-only effect, or another doubt; inactive = no such curve, though single readings can be large; an effect the other way counts as inactive or inconclusive. Potency is read from the fitted curve at half-maximal effect.

SMILES | KB-3-1 cytotox | SW480 rerep | ELG1 DNA repair | MCF10A rereplic | KB-V1 MDR tox
COCCN(Cc1ccccc1)C(=O)c1cccc(S(=O)(=O)N2CCN(c3ccccc3)CC2)c1 | i | ? | 15µM* | 40% | i
C#C[C@]1(O)CC[C@H]2[C@@H]3CCC4=CCCC[C@@H]4[C@H]3C(=C)C[C@@]21CC | · | 3% | · | 13µM* | ·
c1ccc(CN2CN=C(Nc3nc4ccccc4s3)NC2)cc1 | i | 3% | 4% | -182%[0.0737 µM] | i
Cc1ccc(-c2c[n+](CC(=O)OCc3ccccc3)c3n2CCC3)cc1 | i | 9.2µM* | 9% | ? | i
COc1cccc(CNC(=O)COC(=O)c2c(NC(C)=O)sc(C)c2C)c1 | i | 16µM* | -18% | 2% | ?
Cc1cc(NCCCn2ccnc2)n2nc(C)c(-c3ccccc3)c2n1 | i | 0% | ? | 0% | ?
COc1ccc(C(=O)C(CCCCC(CN(C)C)C(=O)c2ccc(OC)cc2)CN(C)C)cc1 (centres undefined) | i | ? | -2% | ? | 13µM*
Cc1c(NC(=O)c2cc(S(=O)(=O)N3CCCCC3)ccc2Cl)c(=O)n(-c2ccccc2)n1C | i | -6% | -15% | -11% | i
O=C(NS(=O)(=O)Oc1ccc(F)c(Cl)c1)OC[C@@H]1CCCN2CCCCC12 (some centres undefined) | i | -3% | 3% | -18% | i
COc1cc(Cl)ccc1OCc1cc(C(=O)N2C[C@]3(C)C[C@H]2CC(C)(C)C3)no1 | · | 7% | ? | 21µM* | ·
CCOC(=O)Cc1csc(NC(=O)Cc2ccccc2)n1 | i | -6% | 2% | 7% | ?
CSc1nn(Cc2ccc(C)cc2)c(N)c1S(=O)(=O)c1ccccc1 | i | · | · | · | i
CCC1CCCCN1S(=O)(=O)c1ccc(NC(=O)c2ccncc2)cc1 (centres undefined) | i | -4% | 5.2µM* | 8% | ?
COc1cc2nc(NCCCN3CCN(C)CC3)n3nc(-c4ccccc4)nc3c2cc1OC | ? | ? | -27% | 13µM* | ?
CCC(C)(C)c1ccc(OCCCC[n+]2ccccc2)c(C(C)(C)CC)c1 | 9.2µM* | ? | 18µM* | ? | ?
C/C(=N\Nc1nc2ccccc2s1)c1ccc(Br)s1 | i | -6% | -16% | ? | ?
CCc1cc(C(=O)N(Cc2ccccc2)c2c(N)n(CCOC)c(=O)[nH]c2=O)sc1C | i | 1% | -7% | 1% | i
COc1cc(OC)cc(C(=O)NC(C)c2ccc(Br)cc2)c1 (centres undefined) | i | 2% | ? | -2% | i
COc1cc(/C=C(/C#N)c2nc3ccccc3[nH]2)ccc1OCC(=O)Nc1ccccc1C(C)C | ? | ? | ? | 2.9µM* | ?
CC1Cc2ccccc2N1c1ncnc(N)c1[N+](=O)[O-] (centres undefined) | i | -24% | 1.5µM* | ? | ?
COc1ccc(-c2nc(-n3c(C)c(C(C)=O)c(C(C)=O)c3C)sc2C)cc1OC | i | -7% | ? | ? | 15µM*
COC(=O)c1c(NC(=O)c2cccc(S(=O)(=O)N3CCN(C)CC3)c2)sc(C)c1C | i | ? | ? | 21µM* | i
CCCCn1c(=O)[nH]c(=O)c2c1nc(-c1ccsc1)n2Cc1ccccc1 | i | 10% | 18µM* | 19% | ?
Cc1ccc(C(c2nnnn2C2CCCCC2)N(C)C2CCCCC2)cc1 (centres undefined) | i | 11% | -15% | ? | i
Cc1cccc(/C=C/c2onc(C)c2[N+](=O)[O-])n1 | 10µM* | ? | · | 7.3µM* | ?
SMILES | KB-3-1 cytotox | SW480 rerep | ELG1 DNA repair | MCF10A rereplic | KB-V1 MDR tox
O=C(c1ccc(Cl)cc1)N1CCc2c([nH]c3ccccc23)C1C(F)(F)F (centres undefined) | i | 14% | ? | ? | i
Cc1ccc(S(=O)(=O)Nc2ccccc2N=Cc2ccc([N+](=O)[O-])cc2[N+](=O)[O-])cc1 | i | ? | · | ? | i
CC1=C(C(=O)Nc2cc(Cl)ccc2C)C(c2ccccc2F)n2ncnc2N1 (centres undefined) | i | · | · | · | 18µM*
Cc1ccc(-c2csc3ncnc(-n4cnc5ccccc54)c23)cc1 | ? | ? | 10µM* | 9.2µM* | ?
CC(C)(C)OC(=O)C[C@H]1C/C=C\C[C@@H](CC(=O)N(CCO)Cc2ccccc2)C(=O)N2CCC[C@H]2COC1=O | i | -1% | 23µM* | 0% | ?
COC(=O)c1ccccc1NC(=O)c1ccc(-c2cccc(Cl)c2)o1 | i | -6% | ? | -2% | i
C=C(C)COc1ccc2c(C)c(CC(=O)N3C[C@H]4C[C@@H](C3)c3cccc(=O)n3C4)c(=O)oc2c1C | ? | -18% | -21% | -2% | i
CCCCNc1nc(Oc2ccc(OCC(N)=O)nn2)nc(N2CCOCC2)n1 | i | · | · | · | i
O=C(NC(=S)Nc1ccc(N2CCOCC2)cc1)c1ccco1 | i | ? | ? | 14% | 16µM*
CC(C)(C)NC(=O)CON=C1c2ccccc2-c2ccccc21 | i | 4% | -16% | ? | 16µM*
CCC(Cc1ccccc1)NC(=O)c1ccc2nc(N3CCOCC3)sc2c1 (centres undefined) | i | -2% | ? | -1% | ?
Cc1ccc(CNC(=O)c2cn(C)c3ccc(S(=O)(=O)N4CCC(C)CC4)cc3c2=O)cc1 | i | · | · | · | i
CCc1cc2c(=O)c(-c3ccc4c(c3)OCCO4)c(C)oc2cc1OS(C)(=O)=O | ? | ? | 23µM* | ? | ?
COc1cccc(CNC(=O)COC(=O)c2cc([N+](=O)[O-])ccc2N2CCCC2)c1 | i | -9% | ? | 2% | 7.3µM*
COc1cccc(NC(=O)C2CCC(CNS(=O)(=O)c3ccc4c(c3)CCCC(=O)N4)CC2)c1 (centres undefined) | i | · | · | · | i
CCCSc1ccc(-c2nn(-c3ccccc3)cc2/C=C(/C#N)C(=O)NCCCOC)cc1 | i | 4.1µM* | 11% | 9% | ?
O=c1c2ccccc2c(C=Nc2ccccc2O)c(O)n1-c1nccs1 | i | 0% | 16µM* | 14% | i
O=C1CCCC2=C1C1(CCCOC1)N=C(Nc1nc3ccccc3o1)N2 (centres undefined) | i | · | · | · | ?
Fc1ccc(Br)cc1C1C=C(c2ccc(Br)s2)Nc2ncnn21 (centres undefined) | ? | 0.58µM* | 0% | ? | ?
C=CCC[C@@H](Cc1ccc(F)cc1)C(=O)OC[C@H](C)NC(=O)[C@H](CC=C)CC(=O)N(CCO)Cc1ccccc1 | i | -3% | 26µM* | 5% | ?
CN(CCC#N)C(=O)CSc1nnc(-c2c[nH]c3ccccc23)o1 | i | -10% | 17% | -8% | i
Cc1cn2c(=O)c(S(=O)(=O)NCc3ccc(F)cc3)c(C)nc2s1 | i | · | · | · | i
CCOc1ccc(NC(=O)CCC(=O)NNC(=O)Nc2cccc(Cl)c2)cc1 | i | ? | ? | 0.18µM* | ?
CC1CCN(C(=O)CCN2C(=O)/C(=C/c3cccs3)SC2=S)CC1 | ? | 5.8µM* | -1% | 23µM* | ?

Screening results: PubChem BioAssay, National Center for Advancing Translational Sciences (NCATS)
